Results as given in PubChem BioAssay AID1259415 (National Center for Advancing Translational Sciences (NCATS), 2018).
In all, about 410,000 compounds went through this assay and about 18,000 (4.4%) were called active. Another 7% or so got no clear call; they are omitted. Rule as the data show it: active = activity change below about -60%; inconclusive = no clear call, values can overlap the other calls; inactive = above about -39%. This excerpt belongs to a sample that is enriched for actives.

Assay: qHTS Assay for inhibitors of the human cytomegalovirus (HCMV)
Conditions: HFF cells, HCMV-luciferase reporter, 72 h; at 57.5 µM; active compounds read low
Summary of the method: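 Two-dose cell screen: HFF monolayers treated with compounds and infected with luciferase-expressing HCMV at 1 PFU/cell, 72 h at 37C, then lysed for luciferase measurement.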
% is scaled to controls: 0 for no effect and ±100 for the full control effect.

Compound	activity change, negative = inhibition
CCn1cc(C(=O)OCC(=O)Nc2cccc(C)c2)c(=O)c2ccc(C)nc21	37.7% (inactive)
O=C(/C=C/c1ccccc1[N+](=O)[O-])OCC(=O)N1CCCC1	11.1% (inactive)
Cc1cc(C)nc(-n2nc(C)cc2NC(=O)c2ccc(F)cc2F)n1	-89.4% (active)
COCCN1C2=C(COC(C)(C)C2)C(=S)NC1c1ccccc1 (stereo not given)	5.54% (inactive)
CC(=O)Nc1c(C)nn(-c2ccccc2)c1N1CCC(C(=O)Nc2cc(Cl)ccc2C)CC1	54.8% (inactive)
Cc1cccc(OCC(=O)NCCNC(=O)c2cccnc2)c1	-66.9% (active)
CCN1CCC(N(Cc2ccc(F)cc2)C(=O)Nc2cc(C)ccc2C)CC1	-23.7% (inactive)
COc1ccc(NC(=O)CCNC(=O)Cn2ccc3ccccc3c2=O)c(OC)c1	-21.8% (inactive)
O=c1ccc2c(-c3ccccc3S(=O)(=O)O)c3ccc(O)c(O)c3oc-2c1O	-91.7% (active)
Cc1cc(C(=O)NC2CCCc3c2cnn3-c2cccc(C)c2C)c(C)o1 (stereo not given)	-73.8% (active)
Cc1ccc(CNC(=O)C2CC(c3ccccc3[N+](=O)[O-])=NO2)o1 (stereo not given)	-11.5% (inactive)
COc1ccc(-c2c3c(=O)n(C)c(=O)n(C)c3c3c(C)nc4ccccc4n23)cc1	6.41% (inactive)
CC(C)CNC(=O)CC(c1ccccc1)c1c(O)ccc2ccccc12 (stereo not given)	16% (inactive)
N#Cc1ccc(CSc2ncccn2)cc1	4.06% (inactive)
Cc1ccc(C)c(N2CCN(Cc3nnc(-c4ccccc4)o3)CC2)c1	27.7% (inactive)
COc1cc(C(=O)N2CCN(C(=O)COc3cccc(C)c3)CC2)cc(OC)c1OC	28.1% (inactive)
N#Cc1ccc(C(c2nnnn2CCc2ccccc2)N2CCCCCC2)cc1 (stereo not given)	-31.2% (inactive)
CCC(=O)N1CCc2cc(S(=O)(=O)NC(C(=O)Nc3ccc(C(C)=O)cc3)C(C)C)ccc21 (stereo not given)	7.35% (inactive)
COC(=O)c1ccc(NC(=O)c2cnn(-c3ccc(Cl)cc3)c2C2CCN(C(=O)OC(C)(C)C)CC2)cc1	0% (active)
COc1cc(/C=C/C(=O)O)cc(S(=O)(=O)Nc2ccccc2SC)c1OC	-14.9% (inactive)
Cn1ccc(=Nc2ccc(NC(=O)c3ccc(N=c4ccn(C)c5ccc([N+](=O)[O-])cc45)cc3)cc2)cc1	-96.1% (active)
COc1ccccc1Oc1ccc(S(=O)(=O)Nc2cccnc2)cc1	-79.4% (active)
CCCSc1nc2sc3c(c2c(=O)n1-c1cccc(Br)c1)CC(C)(C)OC3	-0.221% (inactive)

Compound	activity change, negative = inhibition
Cc1ccc(N2CC(C(=O)Nc3cc(Cl)ccc3-n3cncn3)CC2=O)cc1 (stereo not given)	4.52% (inactive)
Cc1cccc(C(=O)Nc2ccc(-c3nc4ccccc4s3)c(C)c2)c1	55.1% (inactive)
Cc1ccc(C)c(S(=O)(=O)n2nc(C)c(S(=O)(=O)N3CCC(C)CC3)c2C)c1	-3.95% (inactive)
Cn1c(=O)c2c(SCC(=O)NCC3CCCO3)nc(-c3ccccc3F)nc2n(C)c1=O (stereo not given)	-4.16% (inactive)
COC(=O)c1c(NC(=O)c2cc(=O)c3c(C)cc(C)cc3o2)sc2c1CCCC2	17.7% (inactive)
COC(=O)CC1Oc2ccccc2-n2cc(-c3ccccc3)nc21 (stereo not given)	-14.2% (inactive)
Cc1c(NC(=O)c2c([N+](=O)[O-])cnn2C)c(=O)n(-c2ccccc2)n1C	7.76% (inactive)
CCCc1nn2c(=O)cc(COC(=O)c3ccc(NC(=O)C(C)Oc4ccccc4)cc3)nc2s1 (stereo not given)	-18.3% (inactive)
Cc1cc(C(=O)COc2ccccc2Cl)c(C)n1C1CC1	-67.2% (active)
O=C1CCC(C(=O)OCC(=O)Nc2ccc(OC(F)F)cc2)=NN1	5.49% (inactive)
CCOC(=O)CNC(=O)/C=C/c1c(Cl)cccc1Cl	-12.3% (inactive)
Cc1ccc(Cl)cc1-n1ncc2c(N3CCC(C(N)=O)CC3)ncnc21	-7.89% (inactive)
COc1ccc(C(=O)Nc2cc(S(=O)(=O)N3CCCC3)ccc2Cl)cc1	-31.9% (inactive)
O=C(NNc1ccccc1Cl)C(O)(c1cccc(C(F)(F)F)c1)c1cccc(C(F)(F)F)c1	-100% (active)
COc1ccc(CCC(=O)NCc2ccc3c(c2)CCN3C(=O)c2ccc(F)cc2)cc1	15.1% (inactive)
Cc1cc(S(=O)(=O)NCC(C)C)ccc1OCC(=O)NC1CC1	-9.36% (inactive)
O=C(O)c1cccc(N=NN2CCCCCC2)c1	134% (inactive)
CNC(=O)c1ccc(-c2nc(CN3CCc4ccccc43)c(C)o2)cc1	18.4% (inactive)
CSc1ccc(CCNC(=O)c2cc(C)nc3c2c(C)nn3-c2cccc(F)c2)cc1	30.7% (inactive)
CC1(C)CC(N2CCN(C(c3ccccc3)c3ccccc3)CC2)=CC(=[N+]2CCCCC2)C1	-98.5% (active)
CC(C)(C(=O)Nc1ccccc1)n1cc(NC(=O)c2cc(F)cc(F)c2)cn1	9.36% (inactive)
O=C(Cn1c(=O)n(Cc2cccs2)c(=O)c2cccnc21)Nc1ccc(F)cc1	-5.11% (inactive)
